Screening results: PubChem BioAssay, National Center for Advancing Translational Sciences (NCATS)
In the library only some 11% were active in any assay of this set; here they are far more common.
PI5P4Ka inh: blocks human PI5P4K alpha kinase activity | P48426 | PI5P4Kalpha enzyme, ADP-Glo luminescence, 60 min; hits give low values | max response, % | hit rate 1.2% among 330,000 | AID 652105; active = max response of -50% or lower; inconclusive = between -30% and -50%; inactive = -30% or higher; also: value at the top dose of about 77 µM; % is scaled to controls: 0 for no effect and ±100 for the full control effect
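Controls without substrate or without enzyme flank wells where PI5P4Kalpha converts substrate using 5 microM ATP (final). Incubation lasts 60 minutes at room temperature; ADP formed is read by ADP-Glo luminescence.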
L3MBTL1 block: blocks human L3MBTL1; Q9Y468; AlphaScreen L3MBTL1–H3K9me1 peptide binding; Potency, µM (series often up to 57.1 µM), for the others: at the top dose activity, negative = inhibition, usual class: inhibitors; hit rate 0.66% among 230,000; also: potency is read from the fitted curve at half-maximal effect; % is scaled to controls: 0 for no effect and ±100 for the full control effect; nearly all actives have a fitted effect of over 60% in size
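First, the protein-peptide complex forms for 30 min at room temperature (L3MBTL1 50 nM, biotinylated H3K9me1 peptide 75 nM). Next, compounds are pin-transferred and incubated 30 min. Finally, AlphaScreen beads are added and read after 30 min.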
BAZ2B block: inhibitors of human BAZ2B bromodomain | Q9UIF8 | AID 504333 | AlphaScreen BAZ2B-H3K14Ac peptide displacement | hit rate 4.4% among 360,000 | Potency, µM (top dose mostly 114 µM), inactives show at the top dose activity change, negative = inhibition, usual class: inhibitors; also: potency is read from the fitted curve at half-maximal effect; % is scaled to controls: 0 for no effect and ±100 for the full control effect; nearly all actives have a fitted effect of over 60% in size
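Compounds, titrated to a top concentration of 110 uM, were incubated 30 min at room temperature with preformed BAZ2B/acetyl-K14 H3 peptide complex (50 nM each). Proximity signal was measured by AlphaScreen after 20 min with beads.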
JMJD2A Tudor: JMJD2A Tudor domain (human) inhibition. O75164. AlphaScreen JMJD2A-Tudor / H3K4me3 peptide binding. Potency, µM (titrated, usually from 114 µM), for inactives: at the highest dose activity change, negative = inhibition, actives largely listed as inhibitors. hit rate 4.4% among 390,000. AID 504339; also: potency is read from the fitted curve at half-maximal effect; % is scaled to controls: 0 for no effect and ±100 for the full control effect; nearly all actives have a fitted effect of over 50% in size
Target sequence (O75164 whole entry, looked up, the tested form may be a part): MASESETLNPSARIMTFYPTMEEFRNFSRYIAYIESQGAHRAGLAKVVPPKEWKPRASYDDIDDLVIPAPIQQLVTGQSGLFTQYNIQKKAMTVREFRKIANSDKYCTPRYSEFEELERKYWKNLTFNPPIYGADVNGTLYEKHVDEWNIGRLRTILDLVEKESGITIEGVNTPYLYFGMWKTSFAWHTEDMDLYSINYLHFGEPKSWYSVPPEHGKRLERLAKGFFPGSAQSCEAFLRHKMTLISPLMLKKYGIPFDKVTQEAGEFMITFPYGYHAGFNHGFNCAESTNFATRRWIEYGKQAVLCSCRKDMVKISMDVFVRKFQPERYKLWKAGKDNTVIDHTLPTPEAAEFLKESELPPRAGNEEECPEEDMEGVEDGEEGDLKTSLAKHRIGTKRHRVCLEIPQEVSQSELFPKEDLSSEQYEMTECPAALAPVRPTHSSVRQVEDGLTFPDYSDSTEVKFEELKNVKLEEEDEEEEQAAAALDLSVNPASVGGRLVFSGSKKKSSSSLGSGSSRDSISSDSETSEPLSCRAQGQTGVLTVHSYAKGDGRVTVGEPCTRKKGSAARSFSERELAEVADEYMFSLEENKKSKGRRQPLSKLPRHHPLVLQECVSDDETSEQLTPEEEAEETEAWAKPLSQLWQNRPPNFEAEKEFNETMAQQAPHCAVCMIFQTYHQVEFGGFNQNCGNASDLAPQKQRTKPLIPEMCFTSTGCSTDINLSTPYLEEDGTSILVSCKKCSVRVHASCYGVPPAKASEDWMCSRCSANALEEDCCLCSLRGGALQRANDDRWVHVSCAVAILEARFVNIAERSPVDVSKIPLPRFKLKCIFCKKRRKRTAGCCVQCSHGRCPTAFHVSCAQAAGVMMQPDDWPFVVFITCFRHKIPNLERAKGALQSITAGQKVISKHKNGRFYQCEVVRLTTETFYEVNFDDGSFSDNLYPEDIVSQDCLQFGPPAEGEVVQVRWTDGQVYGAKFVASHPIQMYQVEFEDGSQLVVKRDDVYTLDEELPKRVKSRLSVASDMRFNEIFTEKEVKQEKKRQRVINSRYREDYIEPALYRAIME
G9a block: blocks human histone lysine methyltransferase G9a; Q96KQ7; G9a H3K9 monomethylation, AlphaScreen, 2 h; Potency, µM (highest dose often 102 µM), inactives show top-dose activity, negative = inhibition, most hits filed as inhibitors; hit rate 8.8% among 350,000; AID 504332; also: potency is read from the fitted curve at half-maximal effect; % is scaled to controls: 0 for no effect and ±100 for the full control effect; nearly all actives have a fitted effect of over 75% in size
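Step 1: enzyme (final 20 nM) with compound, 15 min RT. Step 2: substrate peptide 500 nM and SAM 20 uM, 2 h RT. Step 3: anti-H3K9me1 antibody and AlphaScreen beads, 10 min, then plate read.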
HP1b binding inh: inhibitors of HP1-beta chromodomain binding to methylated histone tails | AID 540317 | AlphaScreen HP1-beta / biotin-H3K9me3 peptide binding | Potency, µM (top dose mostly 114 µM), for inactives: top-dose activity change, negative = inhibition, usual class: inhibitors | hit rate 0.56% among 390,000; also: potency is read from the fitted curve at half-maximal effect; nearly all actives have a fitted effect of over 70% in size
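HP1-beta protein (50 nM final) preincubated 30 min at room temperature with biotinylated H3(1-18)K9me3 peptide (50 nM) in PBS pH 7.4, 0.01% Tween-20, then compound added for 30 min. AlphaScreen streptavidin donor/nickel chelate acceptor beads (10 ug/mL final), 30 min dark, luminescence read.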
Starred values were filed as active, the others as inactive; ? = inconclusive; . = no result shown; [ ] = another dose, or the depositor's remark. Unless noted, calls follow the shape of the dose curve; as a rule, active = well fitted inhibition curve with a large enough effect; inconclusive = small, poorly fitted or top-dose-only effect; inactive = no such curve, though single readings can be large or run the other way.

SMILES	PI5P4Ka inh	L3MBTL1 block	BAZ2B block	JMJD2A Tudor	G9a block	HP1b binding inh
Cc1ccc(S(=O)(=O)Cc2ccc(C(=O)N3CCc4ccccc4C3)o2)cc1	?	.	50.1µM*	56.2µM*	50.1µM*	?
Cc1ccc(-n2c3nc(=O)[nH]c(=O)c-3cc3cc([N+](=O)[O-])ccc32)cc1C	-15.9	-1.6%	7.6%	-18.5%	44.7µM*	-10.2%
COc1ccc(N2CCN(C(=O)c3ccc4ccccc4n3)CC2)cc1	1.5	-12.8%	-32.3%	-6.4%	70.8µM*	11.7%
O=C1CCC2=C1C(c1ccccc1Cl)N=C(Nc1nc3ccccc3o1)N2 (centres undefined)	.	.	.	-23.4%	.	.
O=[N+]([O-])c1cc([N+](=O)[O-])c(Oc2c(Cl)cccc2Cl)cc1NN1CCCCC1	-3.1	2.4%	?	?	25.1µM*	?
Cc1cccc(Cn2cccc2CNS(=O)(=O)c2ccccc2F)c1	.	.	-27.7%	-11.3%	7.2%[12.7 µM]	16.4%
CCN1CCN(S(=O)(=O)c2ccc(S(=O)(=O)NC3CC3)cc2)CC1	-10.7	.	-14.2%	-4.5%	50.1µM*	27.5%
CC(=O)Nc1c(C)nn(-c2ccccc2)c1N1CCC(C(=O)Nc2ccc(Cl)cc2C)CC1	.	.	0.5%	-17.2%	6.0%[59 µM]	21.2%[57 µM]
O=C(N/N=C/c1ccc2c(c1)OCO2)c1sc2cc(Cl)ccc2c1Cl	?	2.3%	?	89.1µM*	0.8%[59 µM]	103.0%
NC(=O)c1c(NC(=O)c2nc(SCc3ccccc3F)ncc2Cl)sc2c1CCCC2	.	.	?	-0.9%	?	37.1%
Cc1nc2c(c(=O)n1Cc1ccccc1Cl)c1nc3ccccc3nc1n2Cc1ccco1	.	.	-4.4%	.	?	.
COc1ccc2nc(NC(=S)NC(=O)c3ccco3)sc2c1	-3.5	.	-21.8%	0.0%	12.1%[59 µM]	14.1%
Cc1ccc(S(=O)(=O)N2c3ccccc3NC(=O)CC2C)cc1 (centres undefined)	.	3.4%	8.2%	-9.8%	20.2%[59 µM]	19.8%
NCCCC(N)CC(=O)NCC1NC(=O)C(CO)NC(=O)C(N)CNC(=O)C(C2CCN=C(N)N2)NC(=O)/C(=C/NC(N)=O)NC1=O (centres undefined)	.	.	.	.	-46.6%[2.33 µM]	.
CCOC(=O)c1ccc(S(=O)(=O)N2CCN(C(C)=O)CC2)cc1	1.8	-2.7%	-20.2%	-5.3%	-22.2%	28.9%
Clc1ccccc1/C=N/N1CCN(Cc2ccccc2)CC1	-2.1	-2.8%[2.29 µM]	44.7µM*	56.2µM*	24.0%[0.501 µM]	-27.8%
O=C(Nc1cccc(-c2nnc(-c3ccco3)o2)c1)c1ccccc1	21.7	-0.8%	-4.2%	-7.7%	7.6%	19.5%
CN1CCN(C(CNC(=O)C(=O)Nc2ccc(F)cc2F)c2ccc3c(c2)OCO3)CC1 (centres undefined)	.	.	-8.2%	-15.8%	-4.4%[59 µM]	14.3%[57 µM]
COc1ccccc1CNc1nc(-c2ccccc2OC)nc2ccccc12	.	.	.	.	-3.9%[0.501 µM]	.
O=C1C=C(Nc2cccc3cccnc23)c2ccccc2C1=O	-10.4	?	56.2µM*	56.2µM*	35.5µM*	?
O=C(O)CN1C(=O)C=CC1=O	-15.4	.	.	.	.	.
Clc1ccc(-c2csc(=Nc3ccccc3)n2Cc2ccc3c(c2)OCO3)cc1	.	.	?	?	12.6µM*	?
COc1cc2c(c(O)c1OC)-c1c(cc(OC)c(OC)c1O)[C@@H](OC(=O)c1ccccc1)[C@@](C)(O)[C@@H](C)[C@@H]2OC(C)=O	.	.	50.1µM*	.	13.8%[59 µM]	.
CC(=O)Nc1ccc(Nc2nc(C)cc(C)n2)cc1	10.2	-2.5%	-2.5%	1.8%	-0.5%	14.2%
CCOC(=O)c1cccc(NC(=O)C2CCN(S(=O)(=O)c3ccc4c(c3)oc(=O)n4C)CC2)c1	.	.	-2.3%	-7.6%	0.0%[59 µM]	47.7%
SMILES	PI5P4Ka inh	L3MBTL1 block	BAZ2B block	JMJD2A Tudor	G9a block	HP1b binding inh
Clc1ccc(-n2cccc2/C=N/n2cnnc2)cc1	0.3	.	-4.0%	-9.8%	-15.3%	23.5%
COCC(=O)Nc1nc(-c2ccccc2)c(C)s1	.	-1.5%	9.3%	-11.2%	44.7µM*	-4.0%
O=C1C2CCCCC2C(=O)N1c1cccc(OS(=O)(=O)c2ccccc2)c1 (centres undefined)	-1.0	9.1%	-2.4%	-6.2%	-3.7%[59 µM]	34.4%
Cc1ccnc(N2C(=O)c3ccccc3C2O)c1 (centres undefined)	-58.0*	.	-3.4%	-19.0%	2.9%	37.0%
CCCc1ccc(C(=O)O/N=C(\N)c2ccccn2)cc1	-64.9*	-0.2%	4.2%	-6.8%	14.0%	24.3%
Cc1c(C(=O)O)sc2nc(/C=C/c3ccccc3OC(F)F)[nH]c(=O)c12	-63.0*	.	70.8µM*	15.8µM*	?	?
O=C(c1ccc2c(=O)n(Cc3ccco3)c(=S)[nH]c2c1)N1CCN(Cc2ccc3c(c2)OCO3)CC1	.	.	.	?	.	-10.3%
COC(=O)c1sc(NC(=O)COc2ccccc2)nc1C	-15.5	.	-7.4%	-10.5%	-6.2%	29.5%
CC(C)C[C@@H](CN1CCCC1CN1C(=S)NC[C@@H]1Cc1ccc(O)cc1)N1C[C@H](Cc2ccc(O)cc2)N(CC2CCCCC2)C1=S (some centres undefined)	?	.	.	39.8µM*	.	-12.6%
COc1cccc(-c2nc(N3CCCCC3)c3ccccc3n2)c1O	3.0	.	.	35.5µM*	.	?
CC(C)(c1ccccc1)c1ccc(OCCn2cnc3ccccc3c2=O)cc1	41.6	.	-2.5%	-2.8%	12.0%[12.7 µM]	72.7%
CCC(C)NC(=O)C(NS(=O)(=O)c1ccc2c(c1)c(=O)n(C)c(=O)n2C)c1ccccc1 (centres undefined)	0.0	.	13.0%	-17.2%	-17.2%	20.3%
O=C(CSc1nnc(-c2ccccn2)n1-c1ccc(Cl)cc1)Nc1ccc2c(c1)OCO2	.	.	?	-25.9%	14.1µM*	40.1%
CCC(=O)c1ccc(OCC(=O)Nc2nc(-c3cccnc3)cs2)cc1	-23.9	?	-10.2%	?	39.8µM*	6.5%
O=C(N/N=C/c1coc2ccccc2c1=O)c1cc(O)cc(O)c1	-54.0*	.	-14.6%	-9.0%	1.9%	51.6%
O=C(CSc1ccc(-c2ccco2)nn1)N1CCCCCC1	-3.1	.	?	?	?	24.7%
Nc1c2c(=O)oc(-c3ccccc3)cc2nn1-c1ccccc1	.	-0.4%	-5.2%	-31.3%	-19.4%[59 µM]	17.8%
CC(C)N(C(=O)[C@H]1C[C@H](CC(=O)NC(C)(C)C)C(=O)N2CCc3c([nH]c4cc(-c5ccco5)ccc34)[C@]12C)C(C)C	-25.5	-9.0%	.	50.1µM*	.	?
